The source of these data is PubChem BioAssay (NCATS).

Structures are written as SMILES. “And” between values parts separate entries of the source, which are not always exact repeats. Equal entries are not always repeated. Records with an inconclusive call do not appear. A number with no mark means an inactive call. The source made the active and inactive calls. Unless noted, the call rests on the fitted dose curve.

For assay [1], the target named is Androgen receptor (Homo sapiens) (UniProt P10275). Nature of the assay: qHTS assay for small molecule agonists of androgen receptor signaling (AID 588515; active means well fitted curve in the direction sought with a large enough effect in the signal ratio, with a control signal flat; the % refers to the signal ratio; further: on the % scale 0 is the no-effect control and ±100 the full control effect). The conditions noted are these: AR-UAS-bla HEK293, beta-lactamase ratio, agonist 16 h; activation: active compounds read high. In a few lines: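 EC50 and efficacy came from Hill fits of titrations (up to 92 uM) normalized to 30 nM R1881 as 100% and DMSO as 0%. Compound exposure was 16 h at 37 C on AR-UAS-bla HEK293 cells, with a 405/460/530 nm CCF4 fluorescence read.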

The target is the same in assay [2]. Nature of the assay: qHTS assay for small molecule antagonists of androgen receptor signaling (AID 588516; active means well fitted curve in the direction sought with a large enough effect in the signal ratio, with a control signal flat, not every such curve was filed as active; the % refers to the signal ratio; further: on the % scale 0 is the no-effect control and ±100 the full control effect). The gist of the method: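 AR-UAS-bla GripTite HEK 293 cells (2000/well) treated with compound titrations plus 10 nM R1881 for 16 h at 37C. Beta-lactamase read by CCF4 FRET (460/530 nm); IC50 from Hill fits, normalized to R1881 and DMSO control wells.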
A general note: qHTS replaces the single test concentration by a dilution series.

For assay [3], the target named is Bile acid receptor (Homo sapiens) (UniProt Q96RI1). Description: qHTS assay for small molecule antagonists of farnesoid X receptor signaling (AID 588526). Further: potency means the concentration at half of the fitted maximal effect. The gist of the method:
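Antagonist mode: titrated compounds tested against chenodeoxycholic acid stimulation (normalized to 50 uM CDCA and DMSO) in GeneBLAzer HEK293T cells for 16 h. Beta-lactamase read by CCF4 fluorescence; IC50 from Hill fits.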

Assay [4] concerns the target Glucocorticoid receptor (Homo sapiens) (UniProt P04150). Description: qHTS assay for small molecule agonists of glucocorticoid receptor signaling (AID 588532; active means well fitted curve in the direction sought with a large enough effect in the signal ratio, with a control signal flat; the % refers to the signal ratio;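 further: 100% = dexamethasone at 0.1 µM and 0% = DMSO only wells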). The conditions noted are these: HeLa MMTV-bla, beta-lactamase ratio, agonist, 18 h; active compounds read high; percent of dexamethasone control, DMSO zero. In a few lines: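 HeLa GRE-bla reporter cells; 18 h compound exposure at 37 C; 2 h CCF4 loading at room temperature; fluorescence at 460 and 530 nm; EC50 by Hill equation.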

Assay [5] has the same target. Description: qHTS assay for small molecule antagonists of glucocorticoid receptor signaling (AID 588533; active means well fitted inhibition curve with a large enough effect in the signal ratio, with a control signal flat, not every such curve was filed as active; the % refers to the signal ratio; further: on the % scale 0 is the no-effect control and ±100 the full control effect). The gist of the method:
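Antagonist-mode qHTS: compound titrations added to GRE-bla HeLa cells, then dexamethasone 2 nM final; 18 h, 37 C. CCF4 FRET fluorescence normalized to dexamethasone and DMSO; IC50 from Hill fit.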

Assay [6] can be described thus: qHTS assay for small molecule agonists of the antioxidant response element (ARE) signaling pathway (AID 651741; active means well fitted activation curve with a large enough effect in the signal ratio; the % refers to the signal ratio; further: potency means the concentration at half of the fitted maximal effect; on activation: % of control where 0% means no effect). In a few lines: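 HepG2 ARE-bla cells plated at 2,000 cells/well and incubated 5 h at 37 C/5% CO2 received 23 nL compound in DMSO. After 16 h at 37 C, LiveBLAzer B/G FRET substrate was applied for 2 h at room temperature and fluorescence read.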
Assay [7] concerns the target Estrogen receptor (Homo sapiens) (UniProt P03372). Description: qHTS assay for small molecule agonists of estrogen receptor alpha signaling (AID 588514).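 Further: 0% = vehicle only and 100% = reference agonist; nearly all actives have a fitted effect of over 70% in size.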 In a few lines: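 Reporter-gene assay. […] controls beta-lactamase in HEK 293 GripTite cells; after 18 hrs with compound, CCF4 substrate is added for 2 hrs and fluorescence is read.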
Assay [8] deals with Peroxisome proliferator-activated receptor delta (Homo sapiens) (UniProt Q03181). Nature of the assay: qHTS assay for small molecule antagonists of peroxisome proliferator-activated receptor delta signaling (AID 588535; active means well fitted inhibition curve with a large enough effect in the signal ratio, with a control signal flat, not every such curve was filed as active; the % refers to the signal ratio). In a few lines: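 Cells were seeded at 4000 per well in assay medium containing 2% charcoal/dextran FBS and held 5 hrs at 37 C. Compounds were then added for 18 hrs. CCF4 substrate was applied for 2 hrs at room temperature before fluorescence reading.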

Assay [9] has as its target Thyroid hormone receptor beta (Homo sapiens) (UniProt P10828). Description: qHTS assay for small molecule antagonists of thyroid hormone receptor beta signaling (AID 588547; active means well fitted inhibition curve with a large enough effect in the signal ratio, with a control signal flat, not every such curve was filed as active; the % refers to the signal ratio;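 further: cells stimulated with 0.4 nM T3 agonist during compound exposure; series mostly up to about 77 µM; on the % scale 0 is the no-effect control and ±100 the full control effect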). The conditions noted are these: TR-UAS-bla HEK293, beta-lactamase ratio, antagonist mode, 18 h. In a few lines:
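TR-UAS-bla GripTite HEK293 cells in 2% charcoal/dextran FBS medium; compounds 0.59 nM to 92 uM with T3 at 0.4nM final, 18 h at 37 C. Beta-lactamase read by CCF4 fluorescence (460/530 nm); Hill fits gave IC50 and efficacy.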

Sequence of Thyroid hormone receptor beta (Homo sapiens) (P10828 whole entry, looked up): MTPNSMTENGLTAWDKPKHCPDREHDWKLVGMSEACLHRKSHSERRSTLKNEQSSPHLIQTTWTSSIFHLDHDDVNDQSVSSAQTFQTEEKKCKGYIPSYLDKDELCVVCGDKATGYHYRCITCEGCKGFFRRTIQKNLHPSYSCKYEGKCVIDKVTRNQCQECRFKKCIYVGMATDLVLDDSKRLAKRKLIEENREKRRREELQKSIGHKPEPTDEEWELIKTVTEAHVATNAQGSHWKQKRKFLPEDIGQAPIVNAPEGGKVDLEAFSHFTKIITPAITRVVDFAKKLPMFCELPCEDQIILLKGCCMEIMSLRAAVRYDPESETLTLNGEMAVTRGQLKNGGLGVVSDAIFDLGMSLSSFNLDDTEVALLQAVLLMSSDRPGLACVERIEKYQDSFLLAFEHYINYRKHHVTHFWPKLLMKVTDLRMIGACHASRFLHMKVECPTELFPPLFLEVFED
Sequence of Peroxisome proliferator-activated receptor delta (Homo sapiens) (Q03181 whole entry, looked up): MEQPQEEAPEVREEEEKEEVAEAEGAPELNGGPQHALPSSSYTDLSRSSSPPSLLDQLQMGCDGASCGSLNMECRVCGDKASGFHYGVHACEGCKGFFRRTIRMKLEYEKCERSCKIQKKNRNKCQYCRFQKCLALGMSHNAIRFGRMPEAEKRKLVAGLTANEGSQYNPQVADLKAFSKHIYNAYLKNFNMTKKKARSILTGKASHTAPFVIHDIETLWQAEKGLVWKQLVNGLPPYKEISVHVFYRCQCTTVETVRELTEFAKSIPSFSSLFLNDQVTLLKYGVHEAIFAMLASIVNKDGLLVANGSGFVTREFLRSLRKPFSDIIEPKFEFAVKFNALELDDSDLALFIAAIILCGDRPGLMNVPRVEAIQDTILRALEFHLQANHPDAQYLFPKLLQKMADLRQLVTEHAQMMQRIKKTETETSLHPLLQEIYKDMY
Sequence of Glucocorticoid receptor (Homo sapiens) (P04150 whole entry, looked up): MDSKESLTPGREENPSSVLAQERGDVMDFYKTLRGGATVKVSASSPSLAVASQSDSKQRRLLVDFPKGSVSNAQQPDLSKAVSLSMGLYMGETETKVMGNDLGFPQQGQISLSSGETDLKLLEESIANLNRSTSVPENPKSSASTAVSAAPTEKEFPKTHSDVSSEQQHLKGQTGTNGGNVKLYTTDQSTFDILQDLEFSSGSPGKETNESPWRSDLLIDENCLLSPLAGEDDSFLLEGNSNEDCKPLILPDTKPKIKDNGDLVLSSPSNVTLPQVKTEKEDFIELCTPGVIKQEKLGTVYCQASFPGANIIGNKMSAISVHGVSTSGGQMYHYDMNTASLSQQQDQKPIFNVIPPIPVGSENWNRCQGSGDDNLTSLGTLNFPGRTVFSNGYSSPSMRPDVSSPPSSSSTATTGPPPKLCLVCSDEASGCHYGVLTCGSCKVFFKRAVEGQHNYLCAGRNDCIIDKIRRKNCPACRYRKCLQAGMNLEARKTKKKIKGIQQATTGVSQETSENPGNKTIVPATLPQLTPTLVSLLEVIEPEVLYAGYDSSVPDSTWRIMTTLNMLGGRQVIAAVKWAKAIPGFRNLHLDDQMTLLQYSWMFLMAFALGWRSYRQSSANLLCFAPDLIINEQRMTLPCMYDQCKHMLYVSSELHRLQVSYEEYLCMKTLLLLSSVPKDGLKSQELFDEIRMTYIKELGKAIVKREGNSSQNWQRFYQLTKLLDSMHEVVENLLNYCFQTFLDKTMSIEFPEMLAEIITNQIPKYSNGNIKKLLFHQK
Sequence of Androgen receptor (Homo sapiens) (P10275 whole entry, looked up): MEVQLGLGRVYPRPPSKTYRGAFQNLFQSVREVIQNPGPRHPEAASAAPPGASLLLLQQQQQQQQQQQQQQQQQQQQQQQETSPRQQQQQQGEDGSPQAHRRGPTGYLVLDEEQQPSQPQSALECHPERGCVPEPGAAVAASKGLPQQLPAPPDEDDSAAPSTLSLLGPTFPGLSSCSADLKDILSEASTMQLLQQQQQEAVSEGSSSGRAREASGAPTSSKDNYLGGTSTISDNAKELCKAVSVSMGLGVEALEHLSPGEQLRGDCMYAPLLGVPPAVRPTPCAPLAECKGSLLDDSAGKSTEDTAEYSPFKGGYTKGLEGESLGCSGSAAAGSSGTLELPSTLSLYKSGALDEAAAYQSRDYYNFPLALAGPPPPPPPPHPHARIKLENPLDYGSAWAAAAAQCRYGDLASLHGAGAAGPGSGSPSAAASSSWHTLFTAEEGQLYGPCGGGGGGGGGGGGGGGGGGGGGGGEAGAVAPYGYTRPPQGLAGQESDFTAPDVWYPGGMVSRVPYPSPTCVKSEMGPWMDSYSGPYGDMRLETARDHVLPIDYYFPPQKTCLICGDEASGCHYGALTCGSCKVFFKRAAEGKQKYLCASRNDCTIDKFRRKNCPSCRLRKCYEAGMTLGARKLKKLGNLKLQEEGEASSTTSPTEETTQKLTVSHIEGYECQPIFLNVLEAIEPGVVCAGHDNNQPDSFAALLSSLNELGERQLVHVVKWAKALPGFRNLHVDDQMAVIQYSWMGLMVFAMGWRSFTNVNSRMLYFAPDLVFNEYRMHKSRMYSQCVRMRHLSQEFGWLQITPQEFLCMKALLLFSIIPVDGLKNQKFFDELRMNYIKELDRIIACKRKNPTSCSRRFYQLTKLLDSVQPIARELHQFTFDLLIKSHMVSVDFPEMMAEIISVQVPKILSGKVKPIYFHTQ
Sequence of Bile acid receptor (Homo sapiens) (Q96RI1 whole entry, looked up): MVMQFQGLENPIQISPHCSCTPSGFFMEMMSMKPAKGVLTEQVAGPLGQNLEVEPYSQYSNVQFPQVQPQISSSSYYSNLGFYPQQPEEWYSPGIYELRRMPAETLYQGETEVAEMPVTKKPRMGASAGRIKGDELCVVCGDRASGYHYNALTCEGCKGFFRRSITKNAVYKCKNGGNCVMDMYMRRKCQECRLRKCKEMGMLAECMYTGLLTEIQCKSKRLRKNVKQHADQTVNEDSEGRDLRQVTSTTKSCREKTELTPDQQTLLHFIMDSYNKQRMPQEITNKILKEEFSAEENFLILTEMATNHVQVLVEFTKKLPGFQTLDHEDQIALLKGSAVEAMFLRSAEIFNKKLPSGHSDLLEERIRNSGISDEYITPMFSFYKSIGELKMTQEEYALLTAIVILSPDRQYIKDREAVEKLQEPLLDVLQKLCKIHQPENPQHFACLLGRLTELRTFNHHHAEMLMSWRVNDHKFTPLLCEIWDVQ
Sequence of Estrogen receptor (Homo sapiens) (P03372 whole entry, looked up): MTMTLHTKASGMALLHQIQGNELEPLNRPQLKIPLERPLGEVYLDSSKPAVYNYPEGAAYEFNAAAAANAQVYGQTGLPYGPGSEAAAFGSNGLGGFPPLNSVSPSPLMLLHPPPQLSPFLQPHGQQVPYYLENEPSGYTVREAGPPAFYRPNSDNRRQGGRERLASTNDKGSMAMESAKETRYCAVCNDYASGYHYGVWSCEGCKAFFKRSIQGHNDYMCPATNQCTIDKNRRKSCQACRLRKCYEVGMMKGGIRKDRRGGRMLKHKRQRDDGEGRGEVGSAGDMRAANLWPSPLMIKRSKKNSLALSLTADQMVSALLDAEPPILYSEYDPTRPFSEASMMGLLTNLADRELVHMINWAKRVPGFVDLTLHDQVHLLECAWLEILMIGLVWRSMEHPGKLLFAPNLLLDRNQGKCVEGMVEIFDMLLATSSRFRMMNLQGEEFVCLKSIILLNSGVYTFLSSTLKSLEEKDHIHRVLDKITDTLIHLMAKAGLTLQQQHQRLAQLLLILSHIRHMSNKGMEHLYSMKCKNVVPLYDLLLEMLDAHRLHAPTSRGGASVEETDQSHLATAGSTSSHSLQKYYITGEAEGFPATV

For the molecule `CC(=O)CC(=O)Nc1ccc(C)cc1C`, the activation in [1] is 7%; in assay [4], 7.78%. For the same molecule, in assay [2], the molecule was called inactive. Also, the Potency entry in assay [3], in assay [5] and in assay [6] was “inactive” throughout.
On to `CCCCCCCCCCCCCCCCCC#N`, for which the Potency result in assay [7], in [5], in [8] and in assay [6] was “inactive” in each case. For the same molecule, the activity change % (negative = inhibition) in assay [9] is 11.1%.
As to `Cc1c(Cl)cccc1Cl`, the Potency entry in [7] and in assay [5] was “inactive” throughout. Also, in assay [4], the activation is -6.09%.
Regarding `O=c1[nH]sc2ccccc12`, the Potency result in [7] was “inactive”. For the same molecule, the Potency in [3] was 44.7 µM (active); in assay [6], 27.3 µM (active). Also, the activation in [4] was -3.87%.
With `C[Si](C)(Cl)[Si](C)(C)Cl`, the activation in [1] is -5.2%. Further, the outcome in assay [2] was inactive. The Potency entry in assay [3], in assay [8] and in assay [6] was “inactive” each time. In [9], the activity change % (negative = inhibition) was 6.15%.
Turning to `CC/C=C/CCCCCCCCCCOC(C)=O`, the Potency result in assay [7], in assay [5], in [8] and in [6] was “inactive” each time. For the same molecule, the activation in assay [4] was 2.34%. The activity change % (negative = inhibition) in assay [9] was 4.15%.
Regarding `CC1(C)C(=O)N(Br)C(=O)N1Br`, the activation in assay [1] was -9.37%; in assay [4] it was 5.17%. The result in assay [2] was inactive. For the same molecule, the Potency entry in assay [3] and in assay [5] was “inactive” in each case. The activity change % (negative = inhibition) in assay [9] is 6.14%.
Take `O=S(=O)(O)c1ccc(N=Nc2cc(S(=O)(=O)O)c3ccccc3c2O)c2ccccc12`: the results for the activation in assay [1] and in assay [4] were 11.4% and -5.27%, respectively. Also, in assay [2], the call was inactive. The Potency result in [3], in assay [5] and in assay [8] was “inactive” throughout.
In the case of `CCCCOCCOCCO`, the Potency result in assay [7], in assay [5] and in assay [6] was “inactive” throughout. Moreover, the activation in assay [4] was -5.88%. The activity change % (negative = inhibition) in [9] is 15.3%.
As to `O=C(Cl)c1ccc(C(=O)Cl)cc1`, the Potency result in assay [7], in [5] and in assay [8] was “inactive” throughout. Further, the activity change % (negative = inhibition) in [9] was 0.623%.
For `CC1(C)CC(OC(=O)CCCCCCCCC(=O)OC2CC(C)(C)NC(C)(C)C2)CC(C)(C)N1`, the Potency entry in assay [7], in [5] and in assay [8] was “inactive” each time. Further, the activation in [4] was -2.43%.
On to `CCc1c(C(=O)O)c(=O)cnn1-c1ccc(Cl)cc1`, for which the Potency result in assay [7], in assay [3], in assay [5], in assay [8] and in assay [6] was “inactive” throughout. Also, in [9], the activity change % (negative = inhibition) is 4.34%.
On to `CCCCCCc1ccc(N)cc1`, for which the activation was -4.5% in [1] and -7.39% in assay [4]. In addition, in [2], the result was inactive. Also, the Potency entry in assay [3], in assay [5] and in [8] was “inactive” throughout. Besides, the activity change % (negative = inhibition) in assay [9] was 1.93%.
Take `CCO[Si](CCC#N)(OCC)OCC`: the Potency entry in [7], in [3], in [5] and in assay [6] was “inactive” each time. Also, the activation in assay [4] was 2.23%.
In the case of `Cc1ccc(S(=O)(=O)C(I)I)cc1`, the Potency entry in assay [7] is “inactive”.
With `C=CC(=O)OCC(C)OCC(C)OCC(C)OC(=O)C=C` (stereo unspecified), the Potency entry in assay [7] and in [5] was “inactive” throughout. Further, in assay [4], the activation was -17.2%. The activity change % (negative = inhibition) in assay [9] was 0.874%.
As to `CC(C)(C)c1cc(C(C)(C)C)c(O)c(C(C)(C)C)c1`, the Potency entry in assay [7] and in assay [5] was “inactive” in each case. For the same molecule, the activation in assay [4] was 22.2%. Besides, the activity change % (negative = inhibition) in assay [9] was -16.9%.
For `C#CCOC(=O)[C@@H](C)Oc1ccc(Oc2ncc(Cl)cc2F)cc1`, the Potency entry in assay [7], in assay [3] and in assay [8] was “inactive” in each case.
Regarding `CC(=O)CC(=O)Nc1ccccc1C`, the Potency result in assay [7] and in assay [5] was “inactive” each time. Further, the activation in assay [4] was 2.41%. In addition, the activity change % (negative = inhibition) in [9] was 7.41%.
Take `CCCCC(CC)COP(=O)(O)OCC(CC)CCCC` (stereo unspecified): the Potency result in assay [7], in [3] and in assay [8] was “inactive” throughout. Also, the activation in assay [4] is -13.4%. The activity change % (negative = inhibition) in assay [9] is -4.02%. In addition, the Potency in assay [6] is 54.5 µM (active).
For the molecule `COc1nc(C)nc(NC(=O)NS(=O)(=O)c2ccccc2OCCCl)n1`, the Potency entry in assay [7], in assay [3], in assay [5] and in [8] was “inactive” throughout. In addition, the activation in assay [4] was -18.5%. In assay [9], the activity change % (negative = inhibition) is 1.88%.
Consider `CCCCC/C=C\C/C=C\CCCCCCCC(=O)OC`, for which the Potency result in assay [7] and in assay [8] was “inactive” throughout. The activity change % (negative = inhibition) in assay [9] was -14.4%.
With `c1ccc2cc3ccccc3cc2c1`, the Potency entry in assay [7], in [3], in assay [5] and in assay [6] was “inactive” each time. Also, the activation in assay [4] was 13.3%.
Turning to `CCCCCCCC(=O)Oc1c(Br)cc(C#N)cc1Br`, the Potency result in assay [7], in assay [3] and in [5] was “inactive” in each case. The activity change % (negative = inhibition) in [9] was -2.51%. Besides, the Potency in assay [6] is 61.1 µM (active).
As for `C=C(C)C(=O)OCCCCCCCCCCCC`, the Potency entry in assay [7], in assay [5] and in assay [8] was “inactive” each time. The activation in [4] is -1.63%. The activity change % (negative = inhibition) in [9] is 0.53%.
In the case of `CCN(Cc1cccc(S(=O)(=O)O)c1)c1ccc(C(=C2C=CC(=[N+](CC)Cc3cccc(S(=O)(=O)[O-])c3)C=C2)c2ccccc2)cc1`, in assay [7], the Potency result is “inactive”. Further, the activity change % (negative = inhibition) in [9] is -4.54%. Further, the Potency in [6] is 54.5 µM (active).
On to `C[Si]1(C)O[Si](C)(C)O[Si](C)(C)O1`, for which the activation in assay [1] is -4.74%. Further, the result in [2] was inactive. The Potency entry in [3], in assay [8] and in [6] was “inactive” throughout. Also, the activity change % (negative = inhibition) in assay [9] was 5.16%.
As to `COC(=O)C(C)Oc1ccc(Oc2ncc(C(F)(F)F)cc2Cl)cc1` (stereo unspecified), the Potency result in assay [7], in assay [8] and in assay [6] was “inactive” in each case.
Regarding `C=CCCCCCCCCCCCC`, the activation in assay [1] was -5.69%; in assay [4], 9.05%. Besides, the result in assay [2] was inactive. Further, the Potency entry in assay [3] and in assay [5] was “inactive” each time.
With `CCCCOCC(C)O` (stereo unspecified), the Potency result in [7] and in assay [5] was “inactive” each time. Moreover, the activation in [4] was -3.25%. Also, the activity change % (negative = inhibition) in [9] was -39.6% and 0.784%.
In the case of `CCCCCCCCCCCC[N+](C)(C)[O-]`, the results for the activation in assay [1] and in assay [4] were -8.49% and 6.56%, respectively. The Potency entry in assay [3] is “inactive”.
Regarding `CC(COCC(C)OC(=O)c1ccccc1)OC(=O)c1ccccc1` (stereo unspecified), the Potency entry in assay [3], in assay [5] and in assay [6] was “inactive” in each case. Besides, the activation in [4] was 5.58%. Moreover, in assay [9], the activity change % (negative = inhibition) is -7.07%.
With `CCCCCCCCCCCC(=O)OC`, the figures for the Potency in assay [3] and in assay [6] were 20 µM (active) and 24.3 µM (active), respectively. The activation in assay [4] was -11.5%.
